These results are taken from PubChem BioAssay AID602144 (Vanderbilt Specialized Chemistry Center, 2011).

Molecules are shown by their SMILES. Activity calls are given as the source filed them. No stated cut-off is given here; in the data, active means remaining activity below about 50%; inactive means the rest.

The test deals with Phospholipase D1 (Homo sapiens) (UniProt Q13393). In words: PLD1 inhibitors in cells, Calu-1 cells, single concentration (AID 602144).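 Further: tested at 200 nM.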 The conditions noted are these: cellular PLD1 activity, hits give low values.
Phospholipase D1 (Homo sapiens), sequence (Q13393 whole entry, looked up): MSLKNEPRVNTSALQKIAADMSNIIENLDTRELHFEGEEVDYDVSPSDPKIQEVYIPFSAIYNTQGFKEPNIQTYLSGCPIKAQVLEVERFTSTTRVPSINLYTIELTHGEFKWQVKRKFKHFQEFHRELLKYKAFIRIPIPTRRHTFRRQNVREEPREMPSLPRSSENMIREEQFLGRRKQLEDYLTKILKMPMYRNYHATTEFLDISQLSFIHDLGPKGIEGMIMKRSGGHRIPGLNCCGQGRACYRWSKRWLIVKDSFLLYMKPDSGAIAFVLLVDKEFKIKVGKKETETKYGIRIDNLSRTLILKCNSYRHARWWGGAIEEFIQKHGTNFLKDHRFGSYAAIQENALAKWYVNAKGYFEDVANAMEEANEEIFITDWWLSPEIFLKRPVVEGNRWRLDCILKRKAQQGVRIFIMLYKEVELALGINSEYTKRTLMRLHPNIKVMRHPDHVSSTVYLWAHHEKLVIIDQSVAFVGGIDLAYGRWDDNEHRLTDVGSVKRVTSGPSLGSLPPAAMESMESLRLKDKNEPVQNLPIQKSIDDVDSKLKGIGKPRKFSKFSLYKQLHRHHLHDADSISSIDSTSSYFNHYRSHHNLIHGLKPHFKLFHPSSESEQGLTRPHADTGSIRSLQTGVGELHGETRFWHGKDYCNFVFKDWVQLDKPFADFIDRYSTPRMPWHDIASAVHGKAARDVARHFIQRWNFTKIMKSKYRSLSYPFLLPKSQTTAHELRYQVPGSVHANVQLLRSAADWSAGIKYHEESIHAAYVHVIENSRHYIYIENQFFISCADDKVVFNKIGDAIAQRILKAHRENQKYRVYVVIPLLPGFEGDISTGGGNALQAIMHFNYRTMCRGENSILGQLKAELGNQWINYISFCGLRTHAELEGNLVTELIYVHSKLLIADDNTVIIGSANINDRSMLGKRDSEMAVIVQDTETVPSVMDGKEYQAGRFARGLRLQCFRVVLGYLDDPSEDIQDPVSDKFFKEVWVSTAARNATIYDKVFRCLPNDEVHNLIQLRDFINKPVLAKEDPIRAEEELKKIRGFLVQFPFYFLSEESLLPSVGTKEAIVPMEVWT
Phospholipase D1 (Homo sapiens), sequence (Q13393 whole entry, looked up): as above
On to `CC(C)[C@@H](CN1CCC(n2c(=O)[nH]c3ccccc32)CC1)NC(=O)c1cc2cc(F)ccc2[nH]1`, for which the remaining activity was 69.6% (inactive).

On to `C[C@@H](CN1CCC(c2nc3ccccc3[nH]2)CC1)NC(=O)c1ccc2ccccc2c1`, for which the remaining activity was 58.7% (inactive).

Regarding `O=C(NCCN1CCC(n2c(=O)[nH]c3cc(Cl)ccc32)CC1)c1ccc2ccccc2c1`, the remaining activity is 10.3% (active).

As to `CN1CCC2(CCN(CCNC(=O)[C@H]3C[C@@H]3c3ccccc3)CC2)C1=O`, the remaining activity was 107% (inactive).

Turning to `O=C(NCCN1CCC(n2c(=O)[nH]c3cc(Cl)ccc32)CC1)c1ccc(Cl)cc1`, the remaining activity is 7.16% (active).

Consider `O=c1[nH]c2ccccc2n1C1CCN(CCNC(=S)Nc2ccc(Cl)c(Cl)c2)CC1`, for which the remaining activity is 170% (inactive).

As for `O=C(NCCN1CCC(n2c(=O)[nH]c3ccccc32)CC1)c1ccc2ccc3c4c2c1CC=C4CC=C3`, the remaining activity is 95.6% (inactive).

For the compound `O=C(c1ccc(Cl)cc1)N(CCN1CCC(n2c(=O)[nH]c3ccccc32)CC1)C(=O)c1ccc(Cl)cc1`, the remaining activity was 63.9% (inactive).

Consider `O=C(NCCN1CCC(n2c(=O)[nH]c3ccc(F)cc32)CC1)c1cccc2c1C(=O)c1ccccc1-2`, for which the remaining activity is 0% (active).

In the case of `NC1(CN2CCC(n3c(=O)[nH]c4cc(Cl)ccc43)CC2)CCCC1` (tested in a mixture with another compound), the remaining activity was 70.2% (inactive).

Turning to `C[C@@H](CN1CCC(n2nnc3cc(C(F)(F)F)ccc32)CC1)NC(=O)c1ccc2ccccc2c1`, the remaining activity is 65.2% (inactive).

With `Cc1cccc(NC(=S)NCCN2CCC(n3c(=O)[nH]c4ccccc43)CC2)c1`, the remaining activity was 148% (inactive).

Take `CC(C)[C@@H](CN1CCC(n2c(=O)[nH]c3ccccc32)CC1)NC(=O)c1ccc2ccccc2c1`: the remaining activity is 84.6% (inactive).

On to `O=C(NCCN1CCN(c2ccncc2)CC1)c1c2ccccc2cc2ccccc12`, for which the remaining activity is 183% (inactive).

On to `C[C@@H](CN1CCC(c2nc3ccc(F)cc3[nH]2)CC1)NC(=O)[C@H]1CC1c1ccccc1` (stereo not given in full), for which the remaining activity was 88% (inactive).

As for `O=C(NCCN1CCC2(C=Cc3ccccc32)CC1)[C@H]1C[C@@H]1c1ccccc1`, the remaining activity was 107% (inactive).

Consider `C[C@@H](CN1CCC2(C=Cc3ccccc32)CC1)NC(=O)c1cnc2ccccc2c1`, for which the remaining activity was 137% (inactive).

`O=C(c1ccc(Cl)cc1)N1CCC(n2c(=O)[nH]c3cc(Cl)ccc32)CC1`: the remaining activity is 79.2% (inactive).

For `O=C(NCCN1CCC(n2c(=O)[nH]c3ccccc32)CC1)c1cccc2ccc3ccccc3c12`, the remaining activity was 75.2% (inactive).

`O=C(NCCN1CCC(n2c(=O)[nH]c3ccccc32)CC1)C(c1ccccc1)(c1ccccc1)c1ccccc1`: the remaining activity is 99% (inactive).

Regarding `O=C(NCCN1CCN(c2ccccn2)CC1)c1ccc(F)cc1`, the remaining activity was 126% (inactive).

For the compound `C[C@@H](CN1CCC2(C=Cc3ccccc32)CC1)NC(=O)[C@H]1C[C@@H]1c1ccccc1`, the remaining activity is 126% (inactive).

For `Cc1ccc(C(=O)N[C@@H](C)CN2CCC(n3c(=O)[nH]c4c(F)cccc43)CC2)cc1`, the remaining activity was 40.7% (active).

Take `O=C(NCCN1CCC2(CC1)CNCc1ccccc12)c1cnc2ccccc2c1`: the remaining activity was 95.4% (inactive).

As for `CC(C)C(=O)N[C@@H](C)CN1CCC(n2c(=O)[nH]c3ccccc32)CC1`, the remaining activity was 104% (inactive).

Take `O=c1[nH]c2ccccc2n1C1CCN(CCNC(=S)Nc2cccc3ccccc23)CC1`: the remaining activity was 152% (inactive).

For the compound `O=C(NCCN1CCC(n2c(=O)[nH]c3ccccc32)CC1)c1cc2ccccc2c2c1ccc1ccccc12`, the remaining activity was 102% (inactive).

`O=C(NCCN1CCC(n2c(=O)[nH]c3ccccc32)CC1)c1cnc2ccccc2n1`: the remaining activity was 83.7% (inactive).

`O=C(NCCN1CCC(n2c(=O)n(C(=O)c3ccc(Cl)cc3)c3ccccc32)CC1)c1ccc(Cl)cc1`: the remaining activity was 27.8% (active).

Take `Nc1ccc(C(=O)NCCN2CCC(n3c(=O)[nH]c4ccccc43)CC2)c(F)c1`: the remaining activity is 68.5% (inactive).

Take `O=C(NCCN1CCC(n2c(=O)[nH]c3ccccc32)CC1)Nc1cccc(OC(F)(F)F)c1`: the remaining activity was 131% (inactive).

In the case of `COc1cccc(N2CCN(CCNC(=O)c3ccc(C)cc3)CC2)c1`, the remaining activity was 84.8% (inactive).

`C[C@@H](CN1CCC(n2c(=O)[nH]c3ccccc32)CC1)NC(=O)C1C[C@H]1c1ccccc1` (stereo not given in full): the remaining activity is 25.5% (active).

Consider `O=C(NCCN1CCC(n2c(=O)[nH]c3ccccc32)CC1)Nc1ccccc1F`, for which the remaining activity is 102% (inactive).

`Cn1c(C2CCN(CC3(N)CCCC3)CC2)nc2ccccc21` (tested in a mixture with another compound): the remaining activity was 95% (inactive).

Regarding `Cc1ccc(C(=O)NCCN2CCN(c3ccncc3)CC2)cc1`, the remaining activity is 148% (inactive).

Consider `O=C(NCCN1CCC(n2c(=O)[nH]c3ccccc32)CC1)N1c2ccccc2C=Cc2ccccc21`, for which the remaining activity is 92.3% (inactive).

Turning to `C[C@@H](CN1CCC(n2c(=O)[nH]c3ccccc32)CC1)NC(=O)c1cc2cc(F)ccc2[nH]1`, the remaining activity was 30.1% (active).

In the case of `O=C(NCCN1CCN(c2ncccn2)CC1)c1ccc(F)cc1`, the remaining activity was 76.5% (inactive).

For the compound `O=C1c2ccccc2C(=O)N1CCN1CCC(n2c(=O)[nH]c3ccccc32)CC1`, the remaining activity is 112% (inactive).
